Bioassay records from PubChem BioAssay.
Pf growth 48h – P. falciparum growth inhibition at 48 hours (one generation) | P. falciparum luciferase growth in erythrocytes, 48 h | Potency, µM (highest dose often 28.7 µM), inactives show top-dose activity change, negative = inhibition, hits mostly inhibitors | 310,000 tested, 5.9% active | AID 504832; note: potency is the fitted concentration of half-maximal effect
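Read-out is firefly luciferase luminescence from an integrated reporter in P. falciparum, so falling signal marks reduced parasite growth. Infected erythrocytes were at 2% hematocrit and 0.1% parasitemia (final) in Albumax-supplemented RPMI 1640.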
HCV inh – blocks hepatitis C virus. Huh7.5.1 HCVcc-Cre infection, luciferase reporter, 44 h. Potency, µM (highest dose often 41.8 µM), for the others: top-dose activity change, negative = inhibition, usual class: inhibitors. 340,000 tested, 3.4% active; note: potency is the fitted concentration of half-maximal effect
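1,000 cells/well; 4 h culture; + compound; + HCVcc-Cre (~0.5 moi); 44 h; luciferase substrate, RT 15 min; read 15 sec.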
Pf growth 96h – P. falciparum growth inhibition at 96 hours. P. falciparum luciferase reporter growth, 96 h. Potency, µM (doses to about 28.7 µM), without a hit: at the highest dose activity change, negative = inhibition, usual class: inhibitors. 320,000 tested, 6.9% active; note: potency is the fitted concentration of half-maximal effect
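Cell-based qHTS: luciferase-tagged P. falciparum in erythrocytes (2% hematocrit, 0.05% parasitemia final) incubated with compounds for 96 hours, 37 C, 5% CO2; luciferase detection reagent then added and luminescence measured.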
HCMV antiviral – human cytomegalovirus inhibition; HFF cells, HCMV-luciferase reporter, 72 h; hits give low values; activity change, negative = inhibition, % at 57.5 µM; 410,000 tested, 4.5% active; in the data active = activity change below about -60%; inconclusive = no clear call, values can overlap the other calls; inactive = above about -39%
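Screen run at 2 compound doses on HFFs infected with reporter HCMV, MOI 1 PFU/cell. Luciferase activity from cell lysates at 72 h post infection gave inhibition relative to buffer-only and Salinomycin wells.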
Marburg entry inh – Marburg virus entry inhibition; Marburg virus pseudotyped entry inhibition, cell reporter; Potency, µM (top dose mostly 37.8 µM), inactives show top-dose activity change, negative = inhibition, hits mostly inhibitors; 300,000 tested, 1.8% active; calls by dose curve; tested in HEK293 cells; note: potency is the fitted concentration of half-maximal effect
LASV entry inh – Lassa virus entry inhibition; 300,000 tested, 1.2% active; Potency, µM (highest dose often 37.9 µM), for the others: at the top dose activity change, negative = inhibition, hits mostly inhibitors; Lassa virus pseudotype entry inhibition, cell reporter; calls by dose curve; tested in HEK293 cells; note: potency is the fitted concentration of half-maximal effect; nearly all actives have a fitted effect of over 50% in size
Numbers without * were called inactive; [ ] = remark or other dose. The list is not random: actives were taken first. Their share in the collection is about 14%. Unless noted, calls come from the whole dose curve; as a rule, active = well fitted inhibition curve with a large enough effect; inconclusive = small, poorly fitted or top-dose-only effect, or another doubt; inactive = no such curve, though single readings can be large or run the other way. % is set by controls: 0 for no effect and ±100 for the full control effect.

For Cc1nonc1NC(=O)CSc1nc2ccccc2o1 the results were Pf growth 48h 13.1µM*, HCV inh 11.8%, Pf growth 96h 36.4%, HCMV antiviral -28.1, Marburg entry inh -0.8%[46.1 µM] and LASV entry inh -1.4%[46.1 µM].
Screening O=C1C(Cc2c[nH]c3ccccc23)NC(=S)N1Cc1ccccc1 (stereo not drawn) returned Pf growth 48h inconclusive, HCV inh 7.3%, Pf growth 96h 13.1µM*, HCMV antiviral 50.4, Marburg entry inh -11.3%[46.1 µM] and LASV entry inh -27.4%.
`Cc1cc(C)c2nc(C)cc(Nc3ccc(C(=O)NCCO)cc3)c2c1` gave Pf growth 48h 10.4µM*, HCV inh -12.5%, Pf growth 96h 11.7µM*, HCMV antiviral -91.0*, Marburg entry inh 11.2µM* and LASV entry inh -27.5%[46.1 µM].
`Cc1cnnn1-c1cccc([N+](=O)[O-])c1` gave Pf growth 48h -4.1%, HCV inh 10.3%, Pf growth 96h 10.5%, HCMV antiviral -36.9, Marburg entry inh 4.3%[46.1 µM] and LASV entry inh 9.9%.
CCC(C(=O)NC(C)(C)C)n1c(-c2ccc(C)cc2)nc2ccccc21 (stereo not drawn) was read as HCMV antiviral 0.8.
COC(=O)c1cnc(N2CCN(c3ccc(OC)cc3)CC2)c2ccccc12 was read as HCMV antiviral inconclusive and LASV entry inh -18.8%[46.1 µM].
Screening Cc1ccc(OCc2nc(C#N)c(NCc3ccc4c(c3)OCO4)o2)cc1 returned Pf growth 48h -14.7%, HCV inh inconclusive, Pf growth 96h 11.7%, HCMV antiviral -5.2, Marburg entry inh inconclusive and LASV entry inh inconclusive.
For CCC1=C(OC(=O)N(CC)CC)N2C(=O)OC(=NCCc3c[nH]c4ccccc34)[C@]2(Cc2ccccc2)[C@H]2C1=CC[C@H]1C(=O)N(c3ccccc3)C(=O)[C@H]12 the results were Pf growth 48h 13.1µM*, HCV inh -26.9%, Pf growth 96h inconclusive and HCMV antiviral -23.2.
Screening CCc1ccc2ncc3c(-c4ccc(F)cc4)nn(CC(=O)NCc4ccccc4)c3c2c1 returned HCMV antiviral 17.0 and LASV entry inh -2.3%[46.1 µM].
Screening COc1ccc(CN2CCN(c3ncccn3)CC2)c(C)c1C returned Pf growth 48h 6.2%, HCV inh -20.8%, Pf growth 96h 6.5% and HCMV antiviral 8.8.
Screening Cc1ccc(CSc2nc3ccccc3c(=O)n2C)cc1 returned Pf growth 48h -19.7%, HCV inh inconclusive, Pf growth 96h -12.7%, HCMV antiviral -65.4*, Marburg entry inh inconclusive and LASV entry inh -14.6%.
CN(C(=O)COC(=O)c1ccc2c(c1)OCCO2)c1ccccc1 was read as Pf growth 48h 0.4%, HCV inh 13.0%, Pf growth 96h 21.2%, HCMV antiviral -69.4*, Marburg entry inh inconclusive and LASV entry inh 21.2%.
Screening O=[N+]([O-])c1ccc(Sc2nnnn2-c2ccccc2)nc1 returned Pf growth 48h inconclusive, HCV inh inconclusive, Pf growth 96h inconclusive, HCMV antiviral -88.1*, Marburg entry inh 12.6µM* and LASV entry inh inconclusive.
Screening Cc1cccc(C2CC(c3ccccc3)=NN2c2ccc(S(N)(=O)=O)cc2)c1 (stereo not drawn) returned HCMV antiviral -12.9.
Screening C=CC[C@@H]1Cc2c(Br)ccc(Br)c2[C@@H](CC=C)N1 returned Pf growth 48h inconclusive, HCV inh 29.5%, Pf growth 96h -10.6%, HCMV antiviral -27.3, Marburg entry inh -8.0% and LASV entry inh -0.4%.
`CCN(CC)S(=O)(=O)c1ccc(NC(=O)c2ccc(N(C)S(C)(=O)=O)cc2)cc1` gave Pf growth 48h 16.5µM*, HCV inh 4.47µM*, Pf growth 96h 8.28µM*, HCMV antiviral -66.5*, Marburg entry inh -52.8% and LASV entry inh inconclusive.
Cc1ccc(-c2nnn(CC(=O)N(Cc3ccccc3F)C(C(=O)NC3CCCC3)c3ccncc3)n2)o1 (stereo not drawn) was read as Pf growth 48h 9.28µM*, HCV inh inconclusive, Pf growth 96h inconclusive, HCMV antiviral 1.7, Marburg entry inh 19.7%[46.1 µM] and LASV entry inh 9.0%.
Screening CCCCS(=O)(=O)c1nc(-c2ccc(Br)cc2)cc(-c2ccccc2)c1C#N returned HCMV antiviral inconclusive and LASV entry inh 1.1%[46.1 µM].
`COc1ccc(C(=O)C(CCCCC(CN(C)C)C(=O)c2ccc(OC)cc2)CN(C)C)cc1` (stereo not drawn) gave Pf growth 48h 10.4µM*, HCV inh 3.55µM*, Pf growth 96h 9.28µM*, HCMV antiviral inconclusive, Marburg entry inh inconclusive and LASV entry inh inconclusive.
`Cc1cc(C)c(C#N)c(N2CCCC(C(N)=O)C2)n1` (stereo not drawn) gave Pf growth 48h -15.3%, HCV inh 10.1%, Pf growth 96h 11.7µM*, HCMV antiviral -6.4, Marburg entry inh 3.7%[46.1 µM] and LASV entry inh -5.6%.
COc1ccccc1C/C(N)=N/OC(=O)c1cccc([N+](=O)[O-])c1 was read as Pf growth 48h 11.7µM*, HCV inh inconclusive, Pf growth 96h inconclusive, HCMV antiviral 124.9, Marburg entry inh inconclusive and LASV entry inh -1.3%.
`CCOc1ccc(C(=O)N2CCC(c3noc(-c4ccc(S(=O)(=O)N5CCCC5)cc4)n3)CC2)cc1` gave HCMV antiviral 14.3, Marburg entry inh inconclusive and LASV entry inh inconclusive.
`CCCCn1nc(NC(=O)c2cccc(Cl)c2)c2cc3ccccc3nc21` gave HCMV antiviral 5.3, Marburg entry inh 7.8%[46.1 µM] and LASV entry inh 2.9%[46.1 µM].
Screening O=C(Nc1ccc2oc(-c3ccccc3Cl)nc2c1)c1cncc(Br)c1 returned Pf growth 48h 126.3%, HCV inh 17.8µM*, Pf growth 96h -6.2%, HCMV antiviral -18.1, Marburg entry inh inconclusive and LASV entry inh inconclusive.
`CCCCN1C(=O)N(c2nnc(C(C)(C)C)s2)C(O)C1c1ccc(C)cc1` (stereo not drawn) gave Pf growth 48h 8.28µM*, HCV inh inconclusive, Pf growth 96h 10.4µM* and HCMV antiviral 46.3.
`COC(=O)CC1(C(=O)OC)Oc2ccc(Br)cc2C(=O)N1c1cccc(Cl)c1Cl` (stereo not drawn) gave Pf growth 48h inconclusive, HCV inh inconclusive, Pf growth 96h 13.1µM*, HCMV antiviral 11.0, Marburg entry inh inconclusive and LASV entry inh inconclusive.
For CCOc1ccc(C(=O)OCC(=O)Nc2cc(S(=O)(=O)N3CCOCC3)ccc2N2CCOCC2)cc1 the results were HCV inh 9.8% and HCMV antiviral 0.0.
Screening CC(=O)c1ccc(S(=O)(=O)Nc2c(C)nn(C)c2C)cc1 returned Pf growth 48h -12.1%, HCV inh inconclusive, Pf growth 96h 5.4%, HCMV antiviral -34.1, Marburg entry inh -1.0%[46.1 µM] and LASV entry inh 11.4%.
Screening CN(/N=C/c1ccc([N+](=O)[O-])o1)c1ccccc1 returned Pf growth 48h 12.0%, HCV inh -5.9%, Pf growth 96h 3.1%, HCMV antiviral -78.0*, Marburg entry inh -25.0%[46.1 µM] and LASV entry inh -14.3%.
`CN(N=Cc1ccc([N+](=O)[O-])cc1)c1ccccn1` gave HCMV antiviral -69.8*.
